About 710 (1.3%) of roughly 56,000 compounds were called active. What follows is part of a selection rich in actives, with near analogues and random picks from the rest. Unmarked numbers belong to inactive results.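 How the source made its calls: active means inhibition above the mean inhibition of all tested compounds plus 3 SD (cut at about 28% in these data); inactive means the rest.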

A short description of the experiment: Jurkat cell viability reduction – Jurkat E6.1, 60K MLSMR library, cytotoxicity control, primary screen (AID 463). As to conditions: Jurkat E6.1 viability, ATP luminescence, 48 h; at 4 µM; stronger effect = higher value.
For `Cc1ccc2nc(-c3ccc(SCC(=O)Nc4cc(C)on4)nc3)[nH]c2c1`, the inhibition (as a rule, the drop in the measured response relative to a control, in per cent) was -5.8%.

For `CCc1cc(=O)oc2cc(OCC(=O)N3CCCc4ccccc43)ccc12`, the inhibition is -8.4%.

For `COc1ccc(N=Cc2c(O)[nH]c3ccccc23)cc1OC`, the inhibition is 39.2% (active). Next, `COc1ccc(-n2nnnc2SCC(=O)c2ccc(OC)c(OC)c2)cc1`: 7.1%; `CCC(c1nnnn1Cc1ccccc1)N(Cc1cc2cc(OC)ccc2[nH]c1=O)CC1CCCO1` (stereo unspecified): -4.6%. For `Cc1nn(CC(=O)Nc2ccc3c(c2)nc(CN2CCCCC2)n3C)c(=O)c2ccccc12`, the inhibition is 1.4%. Next, `Cc1ccc(S(=O)(=O)C2(S(=O)(=O)c3ccc(C)cc3)CCCC2)cc1`: 84% (active). For `N#Cc1nc(-c2ccc(OCc3ccccc3)cc2)oc1NCCCN1CCOCC1`, the inhibition was -3.2%. For `Cc1oc(C)c(C(=O)NCCCC(=O)O)c1C(=O)NCCCC(=O)O` the value was -3.9%; for `O=C(c1ccco1)N1CCN(C(=O)C2CC(c3ccc(Cl)c(Cl)c3)=NO2)CC1` (stereo unspecified), -1.7%. Next, `CCOC(=O)c1c(-c2ccc(C)cc2C)csc1NC(=O)CSc1nnnn1C`: 28.5% (active). On to `Cc1ccc(-c2noc(CSc3nnnn3-c3ccccc3)n2)cc1`, for which the inhibition was -2.2%. In the case of `CCc1nnc(NC(=O)CSc2nnc(-c3ccncc3)n2Cc2ccccc2)s1`, the inhibition is -9.3%. For `CCOc1ccc(-c2nnc3ccc(SC)nn23)cc1`, the inhibition is 0.4%. For `CCC(C)Sc1nnc(-c2c[nH]c3ccccc23)n1CCOC` (stereo unspecified) the value was 6%. For `Cc1nnc(N(Cc2ccco2)C(=O)c2ccno2)s1` the value was -0.7%; for `CCN(CC)C(=O)CSc1nnc(-c2ccc(S(=O)(=O)NCc3ccccc3Cl)cc2)o1`, -7.3%. For `CCCc1[nH]nc2c1C(C1CC=CCC1)C(C#N)=C(N)O2` (stereo unspecified) the value was 5.6%. As to `Cc1cc(C)nc(NC(=O)C(C)N2C(=O)c3ccccc3C2=O)n1` (stereo unspecified), the inhibition was -2.7%. For `CCCC(=O)Nc1ccc(C(=O)NCCCn2ccnc2)cc1` the value was -15.7%; for `O=C(c1cccc(C(=O)N2CCN(c3ccc(F)cc3)CC2)c1)N1CCN(c2ccc(F)cc2)CC1`, 37.4% (active); for `CCOC(=O)CSC1=C(C#N)C(c2ccco2)C(C(=O)OCc2ccccc2)=C(C)N1` (stereo unspecified), 7.5%. Next, `COc1ccccc1-n1nnnc1S(=O)(=O)Cc1ccc(Cl)cc1`: 53.4% (active). For `COc1ccc(CCNC(=O)CCCCn2c(=O)[nH]c3ccccc3c2=O)cc1OC` the value was -5.9%; for `CCOc1ccc(Cn2nnc(C(=O)Nc3ccc(OC)cc3OC)c2N)cc1`, -5.8%; for `Cc1ccccc1C(=O)NCCN=C1NS(=O)(=O)c2ccccc21`, 3.3%.

Values taken from PubChem BioAssay AID463 (The Scripps Research Institute Molecular Screening Center, 2006).
